Screening data (PubChem BioAssay)
GALK inh: inhibitors of human galactokinase. Purified GALK, Kinase-Glo residual ATP luminescence. Potency, µM (highest dose often 57.5 µM), for the others: at the top dose activity change, negative = inhibition, most hits filed as inhibitors. AID 1868. 0.007% of 270,000 active. P51570; further: potency means the concentration at half of the fitted maximal effect
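GALK at 5 nM final was combined with compound, 35 uM ATP and 100 uM galactose in HEPES pH8.0 with MgCl2 and DTT. The reaction ran one hour at room temperature before luminescent ATP detection.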
rTrxR1 inhibitor: rat TrxR1 inhibition; recombinant rTrxR1, NADPH fluorescence consumption, selenite substrate; Potency, µM (series often up to 114 µM), for inactives: top-dose activity change, negative = inhibition, actives largely listed as inhibitors; AID 588453; 1% of 390,000 active; O89049; further: potency means the concentration at half of the fitted maximal effect; nearly all actives have a fitted effect of over 65% in size
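Rat TrxR1 (90 nM in the dispensed reagent) was pre-reduced with 400 uM NADPH for 5 min at room temperature, then incubated with compound for 15 min. After 400 uM selenite was added, NADPH fluorescence (Ex 340/Em 450 nm) was followed for 8 min.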
TrxR1 substrate: is turned over as a substrate by rat TrxR1 | Potency, µM (doses to about 114 µM), without a hit: at the top dose activity change, negative = substrate turnover | purified TrxR1 substrate turnover, NADPH consumption readout | 0.01% of 390,000 active | O89049; further: potency means the concentration at half of the fitted maximal effect; nearly all actives have a fitted effect of over 50% in size
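Rat TrxR1, dispensed at 90 nM, was prereduced with 400 uM NADPH (final) for 5 min at ~22 deg C, then incubated with compound 15 min before 400 uM selenite. A first-read NADPH fluorescence drop versus no-compound background flagged substrates.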
KAT2A inh: blocks human GCN5L2 histone acetyltransferase; GCN5L2 HAT assay, ThioGlo1 CoA-SH fluorescence; AID 504327; 0.21% of 390,000 active; Q92830; Potency, µM (titrated, usually from 58.9 µM), inactives show at the highest dose activity change, negative = inhibition, most hits filed as inhibitors; further: potency means the concentration at half of the fitted maximal effect
Target sequence (Q92830 whole entry, looked up): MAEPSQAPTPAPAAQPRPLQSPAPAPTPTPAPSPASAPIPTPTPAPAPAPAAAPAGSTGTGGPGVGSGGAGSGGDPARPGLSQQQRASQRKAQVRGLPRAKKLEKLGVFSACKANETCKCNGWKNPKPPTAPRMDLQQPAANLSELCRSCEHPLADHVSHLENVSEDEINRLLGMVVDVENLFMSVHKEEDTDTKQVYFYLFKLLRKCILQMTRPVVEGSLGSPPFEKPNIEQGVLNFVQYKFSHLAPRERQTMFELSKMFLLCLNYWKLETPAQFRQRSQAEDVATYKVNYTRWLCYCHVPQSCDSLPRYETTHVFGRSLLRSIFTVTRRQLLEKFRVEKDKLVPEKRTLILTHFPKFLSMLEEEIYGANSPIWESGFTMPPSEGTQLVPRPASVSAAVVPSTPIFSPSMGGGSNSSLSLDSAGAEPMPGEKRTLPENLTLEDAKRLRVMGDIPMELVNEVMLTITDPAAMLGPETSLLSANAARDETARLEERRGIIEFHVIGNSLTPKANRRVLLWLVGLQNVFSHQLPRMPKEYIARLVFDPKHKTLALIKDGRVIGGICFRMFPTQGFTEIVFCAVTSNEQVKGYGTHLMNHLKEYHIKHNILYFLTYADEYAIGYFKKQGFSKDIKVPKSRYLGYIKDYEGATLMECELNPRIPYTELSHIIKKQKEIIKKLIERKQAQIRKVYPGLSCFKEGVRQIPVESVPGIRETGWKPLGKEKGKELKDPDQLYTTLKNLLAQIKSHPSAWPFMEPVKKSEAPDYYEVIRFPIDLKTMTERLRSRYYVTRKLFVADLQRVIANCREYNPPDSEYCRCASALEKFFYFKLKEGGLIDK
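Free CoA generated was detected with ThioGlo1 (50uM) fluorescence at Ex340nm/Em540nm, read immediately and after 20 min at room temperature. Enzyme, 20 nM in HEPES pH 7.5 buffer, saw compounds 15 min before adding 75uM H3(1-25) peptide and 70uM acetyl-CoA.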
Giardia kill: Giardia lamblia killing | Giardia lamblia trophozoite viability | activity change, % at 7.66 µM, hits read low | 0.15% of 340,000 active | AID 540267; in the data active means activity change below about -80%; inconclusive means between about -30% and that limit;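 further: parasites exposed to compound for two days anaerobically before the ATP read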
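Trophozoite viability was measured as ATP-dependent luminescence, read 15-30 min after reagent addition. Before that, parasites at 100 cells/well were exposed to compounds for 48 h, anaerobically, at 37 deg C.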
Pin1 inhibitor: inhibitors of human Pin1; Pin1 FP peptide displacement, HiFluor488, 10 min; Potency, µM (titrated, usually from 115 µM), for inactives: at the highest dose activity, negative = inhibition, actives largely listed as inhibitors; AID 504891; 0.009% of 390,000 active; active means well fitted inhibition curve with a large enough effect in the polarisation, with a control signal flat, not every such curve was filed as active; inconclusive means small, poorly fitted or top-dose-only effect, or effect the other way, or a change in a side signal; inactive means no such curve, though single readings can be large or run the other way; the % refers to the polarisation; further: potency means the concentration at half of the fitted maximal effect
* = called active by the depositor; ? = inconclusive; . = no result given; [ ] = another dose, or the depositor's remark. Most compounds without a hit are left out; they make up all but 1.3% or so of the library. Unless noted, the call rests on the fitted dose curve; in most records, active means well fitted curve in the direction sought with a large enough effect; inconclusive means small, poorly fitted or top-dose-only effect, or another doubt; inactive means no such curve, though single readings can be large; an effect the other way counts as inactive or inconclusive. On the % scale 0 is the no-effect control and ±100 the full control effect.

SMILES	GALK inh	rTrxR1 inhibitor	TrxR1 substrate	KAT2A inh	Giardia kill	Pin1 inhibitor
COc1cc2ccc(=O)oc2c(O[C@@H]2O[C@H](CO)[C@@H](O)[C@H](O)[C@H]2O)c1O	-0.4%	-35.7%	424.5%	22.4µM*	16.2	?
NC(=O)C1CCN(c2nccc(-c3ccc4c(c3)OCCO4)n2)CC1	.	.	.	.	.	-2.2%
CCOc1ccc(C(c2c(O)nc(SC)n(C)c2=O)c2c(O)nc(SC)n(C)c2=O)cc1	-0.3%	8.91µM*	8.8%	-13.0%	-3.9	2.5%
CCOC(=O)c1scc(-c2ccc(C)cc2)c1S(=O)(=O)N1CCN(c2ccccc2F)CC1	.	8.6%[57.1 µM]	-5.6%[57.1 µM]	-6.3%	.	4.6%
Cc1ccc2c(C)c(C(=O)N(Cc3ccc(Cl)cc3)C3CCS(=O)(=O)C3)oc2c1 (stereo not given)	.	28.8%	0.8%	-9.4%	.	3.7%
CCOC(=O)C1=C(CC)OC(N)=C(C#N)C1c1ccc(NC(C)=O)cc1 (stereo not given)	.	44.7µM*	3.4%	0.6%	-9.7	1.1%
CCOC(=O)C1CCN(C(=O)CS(=O)Cc2nc(-c3ccc(C)cc3)oc2C)CC1 (stereo not given)	3.4%	14.1µM*	1.4%[57.1 µM]	-4.5%	-13.9	-0.2%
Oc1c(C(Nc2cccnc2)c2ccc(C(F)(F)F)cc2)ccc2cccnc12 (stereo not given)	.	?	-6.3%	.	.	.
COc1ccc(CNC(=O)C(c2ccncc2)N(C(=O)Cc2cccs2)c2ccccc2)cc1 (stereo not given)	1.2%	8.9%[57.1 µM]	7.6%[57.1 µM]	-1.3%	4.9	-0.8%
CCOC(=O)Cn1c(=NC(=O)c2ccc([N+](=O)[O-])s2)sc2ccccc21	-2.3%	11.1%[57.1 µM]	-8.5%	-8.2%	-95.9*	?
Cc1ccc(-c2nc(CS(=O)CC(=O)N3CCN(c4ccc(F)cc4)CC3)c(C)o2)cc1 (stereo not given)	-3.5%	?	6.8%	1.3%	1.4	-3.6%
CC(=O)Nc1c(Cl)cc(Cl)c2c1Cc1cc(Cl)ccc1-2	.	-0.3%[2.29 µM]	7.3%[57.1 µM]	.	-14.9	42.8%
CCOC(=O)c1cnc2cc(-c3ccc(Cl)cc3)nn2c1-c1ccccc1	.	19.1%	26.3%	-15.1%	.	-4.4%
O=C(COC(=O)c1ccco1)NCc1ccccc1Cl	-1.2%	25.7%	4.8%	-3.5%	-20.4	-3.2%
CCS(=O)(=O)c1ncc(Cl)c(C(=O)NCc2ccccc2)n1	.	5.62µM*	4.4%	-4.3%	.	3.9%
COc1ccc(-n2nc([N+](=O)[O-])c(=NCCc3ccc(OC)c(OC)c3)n2O)cc1	0.2%	19.9%	9.1%	-2.8%	-94.3*	-2.1%
CC12CN3CC(C)(CN(C1)C3c1ccc([N+](=O)[O-])o1)C2=O (stereo not given)	6.7%	4.6%	1.5%	3.2%	6.8	-1.5%
Cn1c(=O)oc2cc(S(=O)(=O)N3CCCC(C(=O)NCc4ccc(F)cc4)C3)ccc21 (stereo not given)	.	8.6%	-4.0%	-10.7%	.	-2.3%
CCN(CC)c1ccc(C2NC(=O)c3ccccc3N2)cc1 (stereo not given)	.	13.4%[11.4 µM]	9.7%[11.4 µM]	.	-86.4*	-5.3%
Cn1ccnc1SCc1cccc([N+](=O)[O-])c1	-3.1%	-5.1%	-8.8%	-3.0%	-7.6	6.5%
CN1CCN(c2cccc(Nc3nn4c(=O)c5ccc(C(F)(F)F)cc5nc4s3)c2)CC1	.	.	.	.	.	2.8%
N#Cc1nc(Nc2ccc(F)cc2)nc(NC2CCCC2)n1	.	.	.	.	.	-3.3%
CCCCn1c(N)c(C(=S)NC(=O)CC(C)(C)C)c(=O)n(C)c1=O	1.1%	39.8µM*	-6.4%	-8.5%	-19.8	-3.4%
Cc1nc2scc(-c3ccccc3)c2c(=O)n1N=C1C=CC(=O)C=C1	-1.1%	3.16µM*	4.0%[57.1 µM]	-1.5%	-8.5	-11.1%
CC(C)(C)OC(=O)Nc1ncnc2c1C(c1ccccc1)c1c(ccc3ccccc13)O2 (stereo not given)	.	.	.	.	.	-1.5%
SMILES	GALK inh	rTrxR1 inhibitor	TrxR1 substrate	KAT2A inh	Giardia kill	Pin1 inhibitor
Cc1ccccc1-c1nc2c(=O)n(C)c(=O)nc-2n(C)n1	.	14.1µM*	12.6µM*	.	-86.5*	.
O=C(OC1Cc2c(O)cc(O)cc2OC1c1cc(O)c(O)c(O)c1-c1c(C2Oc3cc(O)cc(O)c3CC2OC(=O)c2cc(O)c(O)c(O)c2)cc(O)c(O)c1O)c1cc(O)c(O)c(O)c1 (stereo not given)	.	.	.	14.1µM*	.	.
Cc1ccc(-c2ccc(NC(=O)C3C4C=CC(C4)C3C(=O)O)cc2)o1 (stereo not given)	-1.3%	22.4µM*	-11.1%	3.9%	8.4	3.0%
COc1ccc(C2=C(N3CCN(c4cccc(C)c4C)CC3)c3ccccc3C2=O)cc1	.	0.3%	2.3%	-4.7%	.	?
Cc1cccc(Cn2c(CNS(=O)(=O)c3ccc4c(c3)CCCC4)nc3cccnc32)c1	.	19.0%[57.1 µM]	3.5%[57.1 µM]	-4.1%	.	10.2%
c1ccc(-c2ccc(-c3nc(-c4ccccn4)no3)cc2)cc1	12.0%	42.1%	63.2%	3.6%	?	-3.2%
O=C(CCN1CCC(c2ccccc2)C1)c1ccc2c(c1)OCCO2 (stereo not given)	-0.5%	0.282µM*	2.8%	-9.2%	2.8	-9.3%
COc1ccc(/C=C2\N=C(C)OC2=O)cc1OC(C)=O	1.5%	44.7µM*	-14.6%	11.5%	-4.9	-10.8%
Cc1nc(SCc2nc3ccccc3[nH]2)c2oc3ccccc3c2n1	-0.9%	-3.2%	-6.2%	?	-14.4	60.6%
Nc1c(S(=O)(=O)O)cc(Nc2ccc(Nc3nc(Cl)nc(Nc4ccc(S(=O)(=O)O)cc4)n3)c(S(=O)(=O)O)c2)c2c1C(=O)c1ccccc1C2=O	.	?	5.1%[57.1 µM]	20µM*	.	.
COc1ccc(NC(=O)C(Cl)=C(Cl)Cl)cn1	0.6%	7.7%[57.1 µM]	5.9%[57.1 µM]	-5.0%	-1.7	-8.5%
O=C(CN1C(=O)NC2(CCCCC2)C1=O)Oc1ccc2ccc(=O)oc2c1	.	50.1µM*	378.7%	-21.0%	14.0	-3.4%
O=C(O)CC/C(=N\Nc1ccc(S(=O)(=O)N2CCOCC2)cc1[N+](=O)[O-])c1cccs1	6.4%	?	79.4µM*	-14.8%	7.1	-8.9%
CCCOc1ccc(C(=O)CCN2CCN(C(=O)OCC)CC2)cc1	-0.2%	8.91µM*	3.6%[57.1 µM]	-6.5%	9.2	3.5%
CCN1CCN(C(c2ccccc2Cl)c2c(O)cc(C)n(CCOC)c2=O)CC1 (stereo not given)	.	10µM*	-2.2%[57.1 µM]	5.9%	.	-5.9%
C=C1c2cccc(O)c2C(O)=C2C(=O)[C@]3(O)C(O)=C(C(N)=O)C(=O)C(N(C)C)C3C(O)C12 (stereo not given in full)	.	.	.	10µM*	.	.
